Compounds without any hit were thinned out: in the full panel of roughly 79,000, 15% have a hit. Calls of active or inactive are those of the source. Rule as the data show it: active = growth inhibition above about 70%; inactive = the rest.
Experiments:
[1] = NCI Yeast Anticancer Drug Screen. Data for the rad50 strain (AID 155);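 also: 0% = growth of vehicle-only cultures of the same strain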; details: S. cerevisiae rad50 strain growth inhibition; at 50.0 µM; hits give high values
Summary of the method: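 Genetically altered yeast (DNA repair pathway); compound treatment; growth inhibition vs vehicle ctrl.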

[2] = NCI Yeast Anticancer Drug Screen. Data for the mec2-1 strain (AID 157); details: S. cerevisiae mec2-1 strain, at 50.0 µM, hits give high values
Summary of the method: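 Mutant yeast (mec2-1) grown with compound; growth inhibition relative to vehicle control reported.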

[3] = NCI Yeast Anticancer Drug Screen. Data for the sgs1 mgt1 strain (AID 161);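 also: 0% = growth of cultures given vehicle only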; details: S. cerevisiae sgs1 mgt1 strain, at 50.0 µM, hits give high values
Summary of the method: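 Percent growth inhibition was derived by comparing compound-exposed mutant yeast with vehicle-exposed cultures. The strain carries alterations in DNA damage repair.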

[4] = NCI Yeast Anticancer Drug Screen. Data for the cln2 rad14 strain (AID 165);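 also: 0% = growth equal to vehicle treated cultures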; details: S. cerevisiae cln2 rad14 strain, at 50.0 µM, hits give high values
Summary of the method: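 Readout is yeast growth inhibition versus vehicle-treated controls, using a strain with cln2 and rad14 alterations exposed to compound.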

[5] = NCI Yeast Anticancer Drug Screen. Data for the bub3 strain (AID 167); details: S. cerevisiae bub3 mutant strain, at 50.0 µM, hits give high values
Summary of the method: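 Yeast carrying a defined mutation is treated with each compound, and growth is compared with that of vehicle-exposed cells to give inhibition.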

[6] = NCI Yeast Anticancer Drug Screen. Data for the mlh1 rad18 strain (AID 175); details: S. cerevisiae mlh1 rad18 strain growth inhibition; at 50.0 µM; hits give high values
Summary of the method: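 Genetically defined yeast (DNA repair-deficient) exposed to compounds; growth inhibition determined relative to vehicle.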

Measured: growth inhibition

CC(=O)OC1COC(Cl)C(OC(C)=O)C1OC(C)=O (stereo not given)
inactive: [1] -4.95% | [2] -2.9% | [3] 0.1% | [4] 3.95% | [5] -8.95% | [6] 1.75%

[O-][n+]1onc2c1CCC(=N\O)/C2=N/Nc1ccccc1
inactive: [1] -1.55% | [2] -1.05% | [3] -15.1% | [4] 34.9% | [5] 18.6% | [6] 11.3%

CC(C)(C)CC(C)(C)NCc1ccc(Cl)cc1
active: [1] 78.6%
inactive: [2] 45% | [3] 61.3% | [4] 40.2% | [5] 65.6% | [6] 60.6%

CCCOc1ccc(C(=O)C(C(c2ccccc2)N2CCOCC2)N2CCOCC2)cc1 (stereo not given)
inactive: [1] -71.2% | [2] 22.5% | [3] 21% | [4] 36.7% | [5] 35.8% | [6] 54%

O=C(NCc1ccccn1)c1ccccc1
inactive: [1] 17.5% | [2] 15.8% | [3] -4.45% | [4] -18.9% | [5] 17.1% | [6] 6.8%

COc1cc2c(cc1OC)[C@H]1C(COC(=O)Nc3ccccc3)CN1CC2 (stereo not given in full)
inactive: [1] -28.9% | [2] -0.7% | [3] -42.7% | [4] -9.75% | [5] -30.6% | [6] -49.1%

O=S(=O)(Cl)c1cccc2cc3ccccc3cc12
inactive: [1] 0.6% | [2] -10.1% | [3] 3.95% | [4] -12.9% | [5] 12.9% | [6] -7.05%

OC(c1ccccc1)C1(O)CCCCC1 (stereo not given)
inactive: [1] -10.8% | [2] -5.25% | [3] -1.7% | [4] -52.5% | [5] -17.1% | [6] 9.75%

COc1ccc(NC(=O)c2cc3ccccc3cc2OC(=O)NC(C)(C)C)cc1
inactive: [1] -12.5% | [2] -13.3% | [3] -7.15% | [4] 2.5% | [5] -0.15% | [6] -32.8%

OC1COC(O)(CN2CCOCC2)C(O)C1O (stereo not given)
inactive: [1] 14.2% | [2] 5.95% | [3] 10.6% | [4] 4.75% | [5] 18.1% | [6] 7.6%

COC(=O)/C=C(/N)CC(=O)OC
inactive: [1] 16.9% | [2] -25.4% | [3] -8.35% | [4] 10.9% | [5] -15.9% | [6] 1.75%

COc1ccccc1C1OC(C)C(C)O1 (stereo not given)
inactive: [1] -16.1% | [2] -10.7% | [3] -7.35% | [4] 5.5% | [5] -25.9% | [6] -16.3%

CC1(C)CC(C)(Br)C(Br)C(=O)C1C(O)(C(F)(F)F)C(F)(F)F (stereo not given)
active: [1] 99.5% | [2] 99.8% | [3] 99.8% | [4] 99.2% | [5] 99.6% | [6] 99.8%

O=C(O)CCNc1ncnc2nc[nH]c12
inactive: [1] -65.5% | [2] -13.2% | [3] -33.5% | [4] -34.6% | [5] 24.4% | [6] -19.9%

CC1=CC(=O)C(C(C)C)=CC1=O
inactive: [1] -9.55% | [2] 7.25% | [3] -4.25% | [4] 22.6% | [5] 4.7% | [6] 0.5%

O=C1C=C(Nc2cccnc2)c2ccccc2C1=O
inactive: [1] 9.5% | [2] -7.2% | [3] 0.4% | [4] 8.5% | [5] 19.6% | [6] 8.8%

NC(=O)CNC(=O)[C@@H]1CC(OCCC(=O)O)CN1C(=O)C1CCCN1C(=O)OCc1ccccc1 (stereo not given in full)
inactive: [1] 0.05% | [2] -0.8% | [3] 1.8% | [4] 6.25% | [5] 1.3% | [6] 6.75%

CCOc1ccccc1NC(=O)c1c(Br)c(Br)c(Br)c(Br)c1C(=O)O
inactive: [1] 5.6% | [2] -16.8% | [3] -1.8% | [4] -4.15% | [5] 6.05% | [6] -17.6%

CC(=O)Nc1ccc(NS(=O)(=O)c2ccc3nc(C)n(NS(=O)(=O)c4ccc(NC(C)=O)cc4)c(=O)c3c2)cc1
inactive: [1] 29.1% | [2] 38% | [3] 29.1% | [4] 15.4% | [5] 39.2% | [6] 15.3%

O=C(Nc1ccn(C2CCC(CO)O2)c(=O)n1)c1ccccc1 (stereo not given)
inactive: [1] 35.8% | [2] -3.05% | [3] -16.7% | [4] -23.8% | [5] 4.25% | [6] -7.55%
